Data taken from the supplement of paper PMC6555819.

Assays:
Experiment in all cases: PBM binding z-score (relative to random genomic background probes); higher = stronger binding; sequences stand for … in GC…GCGATTGACAGCGTAGAATGAAGG
[1] = tested on: FXR:RXRa (NR concentration 270 nM, RXRa partner concentration 90 nM)
Outline: (§1)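 Binding z-scores were set against random background probes. The data came from custom Agilent 4×180K protein-binding microarrays carrying double-stranded probes with 34-nt variable regions, incubated 1 h with ligand-free nuclear receptor dimers. Partner-specific antibodies detected binding, and scanned fluorescence was regression-normalized.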

[2] = tested on: LXRa:RXRa (NR concentration 270 nM, RXRa partner concentration 90 nM)
Outline: as §1

[3] = tested on: LXRa homodimer (NR concentration 270 nM)
Outline: as §1

[4] = tested on: LXRb:RXRa (NR concentration 270 nM, RXRa partner concentration 90 nM)
Outline: as §1

[5] = tested on: LXRb homodimer (NR concentration 270 nM)
Outline: as §1

[6] = tested on: PPARa:RXRa (NR concentration 270 nM, RXRa partner concentration 90 nM)
Outline: as §1

[7] = tested on: PPARg:RXRa (NR concentration 180 nM, RXRa partner concentration 90 nM)
Outline: as §1

[8] = tested on: PPARg:RXRa 270nM:90nM, anti-RXR (NR concentration 270 nM, RXRa partner concentration 90 nM)
Outline: as §1

[9] = tested on: PPARg:RXRa 30nM:10nM, anti-RXR (NR concentration 30 nM, RXRa partner concentration 10 nM)
Outline: as §1

[10] = tested on: PPARg:RXRa 90nM:30nM, anti-RXR (NR concentration 90 nM, RXRa partner concentration 30 nM)
Outline: as §1

[11] = tested on: PPARg:RXRa DBDmut IVT, anti-RXR (DBD mutation: RXRa K156A/R161A, NR concentration 270 nM, RXRa partner concentration 90 nM)
Outline: as §1

[12] = tested on: PPARg:RXRa IVT, anti-PPARg (NR concentration 270 nM, RXRa partner concentration 90 nM)
Outline: as §1

[13] = tested on: PPARg DBDmut:RXRa IVT, anti-PPARg (DBD mutation: PPARg1 K132A/R137A, NR concentration 270 nM, RXRa partner concentration 90 nM)
Outline: as §1

[14] = tested on: PPARg DBDmut IVT, anti-PPARg (DBD mutation: PPARg1 K132A/R137A, NR concentration 270 nM)
Outline: as §1

[15] = tested on: PPARg homodimer (NR concentration 180 nM)
Outline: as §1

[16] = tested on: PXR:RXRa (NR concentration 270 nM, RXRa partner concentration 90 nM)
Outline: as §1

[17] = tested on: PXR homodimer (NR concentration 270 nM)
Outline: as §1

[18] = tested on: RARa:RXR (NR concentration 270 nM, RXRa partner concentration 90 nM)
Outline: as §1

[19] = tested on: RARa homodimer (NR concentration 270 nM)
Outline: as §1

[20] = tested on: RARb:RXRa (NR concentration 270 nM, RXRa partner concentration 90 nM)
Outline: as §1

Row | Sequence | PBM binding z-score [1] | PBM binding z-score [2] | PBM binding z-score [3] | PBM binding z-score [4] | PBM binding z-score [5] | PBM binding z-score [6] | PBM binding z-score [7] | PBM binding z-score [8] | PBM binding z-score [9] | PBM binding z-score [10] | PBM binding z-score [11] | PBM binding z-score [12] | PBM binding z-score [13] | PBM binding z-score [14] | PBM binding z-score [15] | PBM binding z-score [16] | PBM binding z-score [17] | PBM binding z-score [18] | PBM binding z-score [19] | PBM binding z-score [20]
1 | GCAGACAGGTGAAACGCAGGGAACTCAGGGTGGC | -0.391 | -0.181 | -0.294 | -0.514 | -1.21 | 0.613 | 0.488 | -0.246 | -0.526 | -0.424 | 0.902 | 0.213 | 0.0548 | -0.787 | 0.0817 | -0.255 | -0.624 | 0.127 | -0.901 | 0.545
2 | GCACACAGGTGAAACGCAGGTAACTCAGGGTGGC | 0.021 | 0.302 | -0.342 | -0.349 | -0.845 | 0.939 | 0.853 | 0.355 | -0.481 | -0.0562 | 1.25 | 1.35 | -0.286 | -0.23 | -0.0515 | -0.134 | -0.747 | 0.575 | -0.648 | 0.803
3 | ACTAGTTGGTCAGCTGAGGTGACACACAATTCGG | 1.58 | 0.508 | -0.0551 | 0.499 | -0.125 | 1.27 | 1.16 | 0.582 | -0.235 | 0.398 | 1.56 | 2 | 0.518 | 0.422 | 0.486 | 0.897 | 0.101 | 1.27 | -0.129 | 1.45
4 | ATATGTAGGTTAAGGGTCAGTCAGGTTGGTTCGC | 3.7 | 3.26 | 1.44 | 3.34 | 0.965 | 6.05 | 11 | 9.37 | 9.35 | 11.6 | 7.48 | 7.77 | 4.77 | 2.22 | 3.78 | 4.14 | 2.03 | 4.53 | 2.65 | 3.51
5 | CCGACTGGGGCATAAGGTTACCGTAAGCCAGCCC | 0.834 | 0.933 | -0.596 | 0.83 | -1.46 | 2.03 | 2.33 | 3.5 | 1.26 | 3.13 | 3.14 | 3.4 | -0.802 | -1.39 | 0.271 | 0.55 | -0.911 | 1.66 | -0.61 | 1.98
6 | ATACCGAGGTGATCGTGAGGTCGTTGATACTAAC | 1.95 | 1.69 | 0.52 | 1.59 | -0.183 | 1.83 | 0.57 | 0.574 | -0.146 | 0.356 | 0.567 | 1.31 | 0.104 | 1 | 0.847 | 3.62 | 1.35 | 2.39 | -0.522 | 1.4
7 | TATATTAGTTGAAGGGCAACCGACGAGTCCGTTT | 0.481 | 0.797 | 0.861 | 0.474 | 1.01 | 0.509 | 0.844 | 1.23 | 0.993 | 1.22 | 0.182 | 0.973 | 1.48 | 1.13 | 1.26 | 0.629 | 0.738 | 0.321 | 1.47 | 1.68
8 | TCTATTAATTGATTAGGGCAACCGAAACAGCGGA | 0.209 | 0.405 | 1.09 | 0.283 | 0.631 | 0.559 | 0.157 | 1.87 | 3.6 | 2.5 | 1.84 | 1.09 | 0.728 | 1.07 | 2.22 | 0.386 | 1.53 | 0.419 | 2.52 | 0.75
9 | GCAGACAGGTGAAACCCAGGTAACTCAGGGTGGC | 0.292 | -0.00475 | -0.738 | -0.364 | -0.909 | 0.818 | 0.657 | -0.0881 | -0.673 | -0.524 | 0.362 | 0.476 | -0.384 | -0.363 | -0.871 | -0.19 | -0.863 | 0.261 | -1.14 | 0.645
10 | CAAACTAGGTCACGAAAGGTCGAAGTCGAATGAC | 5.94 | 6.62 | 2.69 | 5.17 | 0.867 | 6.03 | 9.65 | 7.81 | 5.91 | 8.11 | 8.79 | 9.21 | 6.19 | 3.15 | 3.9 | 5.95 | 1 | 5.45 | 1.66 | 4.86
11 | TCGAGTAGGTTACCAATGGGGCATTCAACTTTCT | 0.374 | 1.64 | -0.293 | 1.55 | 0.172 | 1.67 | 0.652 | 1.67 | 1.26 | 1.67 | 3.18 | 3.11 | -0.0959 | -0.457 | 0.301 | 0.506 | -0.241 | 0.916 | -0.285 | 1.14
12 | CCGACTGCGGCAAGGTTACCATAACGCACAGCCA | 0.311 | 0.827 | 0.0346 | 0.9 | -0.64 | 1.02 | 0.614 | -0.189 | -0.715 | -0.26 | -0.209 | -0.134 | -0.21 | -0.256 | 0.4 | 0.562 | 0.00644 | 0.946 | 0.0538 | 0.845
13 | ACAGACAGGTGAGTGAAGGTAACTCATCTGGACG | 0.0966 | -0.0411 | -0.402 | -0.512 | -0.306 | -0.155 | 0.684 | 0.0954 | 0.12 | -0.143 | 0.0887 | 0.393 | 0.131 | -0.119 | -1.01 | -0.3 | -0.565 | 0.0538 | -0.677 | 0.49
14 | ACAGACAGGTGAGTAAAGGTAACTCAGCTGGACG | 0.171 | 0.4 | -0.568 | -0.0938 | -0.506 | 0.95 | 1.25 | 1.64 | 0.681 | 1.27 | 0.353 | 1.07 | 0.151 | -0.231 | -0.162 | 0.082 | -0.77 | 1.06 | -0.0924 | 0.798
